In the library only some 6.2% were active in any assay of this set; here they are far more common.
HT1080-NT tox = qHTS for induction of synthetic lethality in tumor cells producing 2HG: qHTS for the HT-1080-NT fibrosarcoma cell line; HT-1080-NT fibrosarcoma viability, CellTiter-Glo ATP luminescence, 48 h; Potency, µM (highest dose often 46.1 µM), for inactives: at the top dose activity, negative = less viability, actives largely listed as cytotoxic; actives 1.6% (n = 360,000); AID 686970, 2013;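 note: NT is the 2HG producing partner of a matched IDH1 knockdown line; 0% = DMSO-treated cells and -100% = media-only wells without cells; nearly all actives have a fitted effect of over 55% in size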
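Toxicity toward the 2HG-producing NT line was scored as %Activity, normalised to DMSO and no-cell wells, from CellTiter-Glo luminescence after 48 hours' treatment.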
KB-V1 cytotox = qHTS assay for MDR1-selective chemotherapeutics: Primary screen using the drug-selected MDR subline cells KB-V1; KB-V1 MDR cells viability, CellTiter-Glo, 72 h; Potency, µM (highest dose often 46.1 µM), most hits filed as cytotoxic; actives 3.4% (n = 400,000); AID 1347076, 2019; note: % is set by controls: 0 for no effect and ±100 for the full control effect; nearly all actives have a fitted effect of over 60% in size
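Luminescent ATP read-out (CellTiter-Glo, 10 min) measures survival of drug-selected KB-V1 MDR cells after 72 h, 37 degrees C compound exposure. Medium: phenol-red-free DMEM, 10% FBS. Values from fitted concentration-response curves.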
KB-3-1 cytotox = qHTS assay for MDR1-selective chemotherapeutics: Primary screen using the parental adenocarcinoma cell KB-3-1. actives 1.4% (n = 400,000). AID 1347075, 2019. Potency, µM (titrated, usually from 46.1 µM), most hits filed as cytotoxic. KB-3-1 viability, CellTiter-Glo ATP luminescence, 72 h; note: % is set by controls: 0 for no effect and ±100 for the full control effect; nearly all actives have a fitted effect of over 60% in size
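Screening of KB-3-1 cells (DMEM, 10% FBS, phenol-red free) ran from lowest to highest compound concentration; after 72 h at 37 °C viability was read luminescently and curves fitted.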
ATXN viability = Viability Counterscreen for Primary qHTS for Inhibitors of ATXN expression; S2 cells (HEK-293 line with an ATXN2-luciferase reporter) viability, CellTiter-Fluor protease fluorescence, 24 h; Potency, µM (highest dose often 56.7 µM), usual class: cytotoxic; actives 0.49% (n = 400,000); note: nearly all actives have a fitted effect of over 40% in size
ATXN2 expr inh = Primary qHTS for Inhibitors of ATXN expression. Potency, µM (titrated, usually from 57 µM), inactives show at the highest dose activity change, negative = inhibition, actives largely listed as inhibitors. HEK-293 ATXN2-luciferase reporter, luminescence, 24 h. actives 0.72% (n = 360,000); note: % is set by controls: 0 for no effect and ±100 for the full control effect; nearly all actives have a fitted effect of over 55% in size
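ATXN2-luciferase reporter cells (luciferase flanked by upstream and downstream ATXN2 gene portions) were treated 24 h at 37 °C with compounds at up to 57 uM. SteadyGlo luminescence gave expression; GF-AFC fluorescence gave viability.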
HT1080 IDH1KD tx = qHTS for induction of synthetic lethality in tumor cells producing 2HG: qHTS for the HT-1080-IDH1KD cell line | HT-1080 IDH1 knockdown viability, ATP luminescence, 48 h | Potency, µM (series often up to 46.1 µM), for inactives: at the top dose activity, negative = toxicity, most hits filed as cytotoxic | actives 2% (n = 360,000) | AID 686971, 2013;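 note: 0% = DMSO wells and -100% = cell-free medium wells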
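Viability of IDH1-knockdown HT-1080 fibrosarcoma cells was assessed by CellTiter-Glo after 48 h at 37 °C with titrated compound; concentration-effect curves were classified by fit quality and response size.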
* hit, by the source's call; i = inactive; ? = inconclusive; . = no result given; [ ] = another dose, or the depositor's remark. Calls come from the whole dose curve; as a rule, active = well fitted curve in the direction sought with a large enough effect; inconclusive = small, poorly fitted or top-dose-only effect, or another doubt; inactive = no such curve, though single readings can be large; an effect the other way counts as inactive or inconclusive. Potency is the fitted concentration of half-maximal effect.

SMILES | HT1080-NT tox | KB-V1 cytotox | KB-3-1 cytotox | ATXN viability | ATXN2 expr inh | HT1080 IDH1KD tx
CCNC(=O)C1(C)CCN(C(=O)c2ccccc2OC(F)(F)F)C1 (stereo unspecified) | 21% | i | i | i | 2% | 21%
O=C(N/N=C/c1cccc(Oc2ccccc2)c1)c1cccc(Br)c1 | -18% | i | i | i | 2% | -29%
COc1ccc(C2=NN(C)C(=NCc3ccccc3)SC2)cc1 | -11% | 23µM* | ? | i | 6% | 0%
Cc1ccc(NC(=O)COc2ccc3oc4c(c3c2)CCCC4)cc1C | . | i | i | i | 1% | .
CC(=O)Nc1ccc(NC(=O)C(C)OC(=O)c2ccc(S(=O)(=O)N3CCCCC3)cc2)cc1 (stereo unspecified) | 23µM* | i | i | ? | ? | ?
COc1ccccc1OCCNC(=O)/C=C/c1ccc([N+](=O)[O-])cc1 | 7% | 15µM* | i | i | -5% | -1%
CN(c1ccc(O)cc1)c1nc(O)c(C2=c3ccccc3=NC2=O)s1 | -7% | i | i | 28µM* | . | -23%
c1ccc(-c2ccc(OCCCNC3CCCC3)cc2)cc1 | 15µM* | i | ? | i | -8%[11.3 µM] | 18µM*
O=C(COc1ccc(Oc2ccccc2)cc1)NCc1cn2ccccc2n1 | 2.6µM* | ? | 15µM* | ? | -16% | 3.3µM*
CCC1=NN(C(=O)c2ccc(Br)cc2)C(O)(c2ccc(C)cc2)C1 (stereo unspecified) | -18% | i | i | i | -11% | -15%
CCCCCCNC(=O)c1c[nH]c2ccc(S(=O)(=O)N(C)c3ccc(C(C)C)cc3)cc2c1=O | . | i | i | ? | 11% | .
Cc1ccc(-c2nc(SCC(=O)Nc3cc(S(=O)(=O)N4CCCCC4)ccc3Cl)n[nH]2)cc1 | -20% | 16µM* | ? | ? | -20% | -15%
NC(=O)C1CCN(C(=O)COc2ccc(S(=O)(=O)NC3CCCC3)cc2)CC1 | 11% | ? | ? | i | -18% | 11%
CC1CN(CC(=O)NCCc2ccncc2)Cc2ccccc2O1 (stereo unspecified) | . | . | . | i | . | .
O=C(Nc1nc(-c2ccccn2)cs1)c1ccccc1-n1cnnn1 | ? | ? | ? | ? | 10µM* | ?
O=[N+]([O-])c1ccc(S(=O)(=O)Nc2ccncc2)cc1 | 1% | i | i | i | -6% | -2%
C=C1CC2(CC(c3ccccc3)OC(c3ccccc3)C2)OC1=O (stereo unspecified) | ? | ? | ? | . | ? | 16µM*
CC(N)c1csc(NC(=O)Nc2cccc(C(F)(F)F)c2)n1 (stereo unspecified) | 18µM* | i | i | ? | ? | 23µM*
CCOc1cc(/C=N/Nc2nnc(C)n2N)ccc1OC(C)=O | 16µM* | i | i | i | -17% | 21µM*
COc1ccc(NC(=O)c2ccc3ccccc3c2)cc1NS(=O)(=O)c1ccc(F)cc1 | 7% | 21µM* | i | i | 0% | 6%
CC(=O)Nc1c(Cl)cc2c(c1Cl)Cc1ccccc1-2 | 10% | i | i | i | 29% | 5%
O=C(CSc1ncccn1)N1CCN(C(c2ccccc2)c2ccccc2)CC1 | ? | 18µM* | i | i | 3% | 13%
O=C(O)c1cccc(COc2ccc(CO)cc2Cl)c1 | -16% | i | i | i | 0.28µM* | -16%
COc1cc(OC)cc(C(=O)N2CCN(Cc3ccccc3C(F)(F)F)CC2)c1 | -8% | 15µM* | i | i | 2% | -29%
CCc1ccc(-c2nc(SCC(=O)NCC3CCCO3)c(-c3ccc(F)cc3)[nH]2)cc1 (stereo unspecified) | . | i | i | . | . | .
SMILES | HT1080-NT tox | KB-V1 cytotox | KB-3-1 cytotox | ATXN viability | ATXN2 expr inh | HT1080 IDH1KD tx
Cc1cc(NCCC(C)C)n2nc(C)c(-c3ccccc3)c2n1 | ? | 21µM* | i | i | 12% | ?
CCCCC(=O)OCc1cc(=O)n2nc(C3CC3)sc2n1 | . | i | i | i | 14% | .
Cc1ccc(C)c(OCC(O)CN2CCc3ccccc3C2)c1C (stereo unspecified) | ? | i | i | ? | ? | 9.2µM*
COC(=O)c1cnc(Oc2c(Cl)cc(N)cc2Cl)cc1C(F)(F)F | ? | i | i | i | 5% | 16µM*
Cc1ccc(Nc2nc(Cl)c(C=O)s2)cc1Cl | 18µM* | i | ? | . | 8% | ?
Nc1ccc2c(c1)Cc1cc([N+](=O)[O-])ccc1-2 | -1% | i | i | . | 2% | -1%
Cc1oc(-c2ccc(Cl)cc2)nc1CN1CCCC(C(=O)NCc2cccnc2)C1 (stereo unspecified) | ? | 2.3µM* | 2.6µM* | ? | -13% | ?
Cc1c(C(=O)NCc2cccnc2)oc2ccccc12 | 8% | 16µM* | i | i | 4% | -1%
O=C1C=CC(=O)N1CCCCCCCCCCN1C(=O)C=CC1=O | ? | i | ? | 8.9µM* | 10µM* | ?
Clc1ccccc1Cc1cn2cc(-c3ccccc3)nc2s1 | . | ? | i | i | 28% | .
O=C(Nc1ccc(Cl)c(Cl)c1)Nc1nc(-c2ccccc2)cs1 | 3% | 6.5µM* | 12µM* | i | -14% | -19%
Cc1ccc(CN2COc3ccc4c(-c5ccccc5)cc(=O)oc4c3C2)cc1 | . | i | i | i | 5% | .
NCC12CC3CC(C1)CC(c1ccc(Cl)cc1)(C3)C2 | 23µM* | ? | i | . | . | ?
N#C/C(=C\c1ccc(-c2cccc(Cl)c2)o1)C(=O)Nc1cccc(C(F)(F)F)c1 | . | ? | i | i | 3% | .
O=C(c1nn2c(C(F)(F)F)cc(-c3cccs3)nc2c1Br)N1CCCc2ccccc21 | -23% | ? | ? | i | 28% | ?
O=C(CCCN1C(=O)/C(=C/c2cccc(Br)c2)SC1=S)N1CCOCC1 | 0% | ? | ? | i | 28% | 4%
COc1ccc(CNc2ncnc3cc(Cl)ccc23)cc1 | -26% | 21µM* | ? | i | ? | -28%

Assay outcomes deposited in PubChem BioAssay by National Center for Advancing Translational Sciences (NCATS).
